A selection: hits, their analogues and other compounds. The true share with any hit is near 5.5%.
ELG1 DNA repair: inhibitors of ELG1-dependent DNA repair in HEK293T cells; Potency, µM (doses to about 46.1 µM), hits mostly inhibitors; actives 2.3% (n = 330,000); HEK293T ELG1-luciferase reporter, luminescence, 16 h; DNA damage induced by 5-fluorouridine; also: nearly all actives have a fitted effect of over 55% in size
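Step one: seed 2,000 cells per well. Step two: pin-transfer compound or DMSO alongside 5-fluorouridine. Step three: incubate 16 hr, 37 °C, 5% CO2. Step four: add ONE-Glo, wait 30 min, read luminescence.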
Giardia kill: Giardia lamblia killing; Giardia lamblia trophozoite viability; activity change, % at 7.66 µM, hits read low; actives 0.15% (n = 340,000); AID 540267; in the data active = activity change below about -80%; inconclusive = between about -30% and that limit;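 also: parasites exposed to compound for two days anaerobically before the ATP read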
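Luminescence from cellular ATP indicates surviving trophozoites (100 cells/well) following 48 hrs anaerobic compound treatment at 37 deg C; signal develops 15-30 min at room temperature.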
Sfp PPTase inh: Sfp phosphopantetheinyl transferase inhibition. Q9F4F7. AID 1490. actives 3.5% (n = 310,000). Biochemical Sfp PPTase activity, qHTS. Potency, µM, hits mostly inhibitors;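 also: the enzyme is Sfp with the accession as filed and its product quenches rhodamine fluorescence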
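After 15 min at room temperature with compound, 15 nM Sfp received 5 uM rhodamine-CoA plus 12.5 uM BHQ-2-ybbR (50 mM Hepes pH 7.6, 10 mM MgCl2). Rate came from the fluorescence difference over 30 min, ex 525/em 598 nm.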
Coupling enz: counter-screen for Giardia aldolase inhibitors: coupling enzyme system; coupling enzyme system counterscreen, AmpLite Red fluorescence; activity change, negative = inhibition, % at 58.2 µM, hits read low; actives 0.67% (n = 290,000); AID 2472; in the data active = activity change below about -30%
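Compounds tested against the coupling enzymes alone at 57.5 uM final; readout was AmpLite Red fluorescence (525/598 nm) after 20 min at RT.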
Hits are given with their value; . = inactive; ? = inconclusive; / = not tested or not shown. Unless noted, calls follow the shape of the dose curve; as a rule, active = well fitted curve in the direction sought with a large enough effect; inconclusive = small, poorly fitted or top-dose-only effect, or another doubt; inactive = no such curve, though single readings can be large; an effect the other way counts as inactive or inconclusive.

SMILES | ELG1 DNA repair | Giardia kill | Sfp PPTase inh | Coupling enz
COc1cc2nc(SCC(=O)c3ccc(Br)cc3)n3nc(C)nc3c2cc1OC | 4.1µM | . | . | .
CC(C)CCN1C(=O)c2cccc3c(N)ccc(c23)C1=O | / | . | / | /
Nc1cccc2c(O)cc(S(=O)(=O)O)cc12 | / | . | / | /
COc1cccc(C(=O)NC2CCCc3c2cnn3-c2ccc(C)c(C)c2)c1OC (stereo not given) | . | . | . | /
N#Cc1c(-c2cccnc2)c2c([nH]c1=S)CCCC2 | . | . | 28µM | .
CCN1CCN(C(=O)c2cnn3c(C(F)F)cc(-c4ccc(C)cc4)nc23)CC1 | ? | . | . | .
CC12CCC3c4ccc(O)cc4CCC3C1CC(=NO)C2O (stereo not given) | / | . | / | /
Cn1c(NC(=O)/C=C/c2ccco2)cc(=O)n(C)c1=O | ? | . | 56.2µM | .
CCCCN(CC)CCNC(=O)c1cc2c(C)nc3ccccc3c2o1 | . | . | . | .
O=C(Nc1ccc(OC(F)(F)F)cc1)N1CCN(c2ccnc3cc(Cl)ccc23)CC1 | 18.3µM | . | . | .
Cc1ccc(/C=N/NC(=O)c2ccccn2)s1 | ? | . | ? | .
CC(C)(C)c1ccc(C(=O)Nc2cccc(-n3cnnn3)c2)cc1 | ? | ? | . | /
CN(C)CCOc1ccc(C(C)(C)c2ccccc2)cc1 | . | . | 44.7µM | .
COc1ccc(C2C(C#N)=C(N)Oc3c2oc(CO)cc3=O)cc1 (stereo not given) | . | . | 56µM | .
C/C=C/c1ccc(OCCCNC(C)CC)c(OC)c1 (stereo not given) | . | . | 56µM | .
CCOc1cc(C(=O)NC2CCCCCCC2)cc(OCC)c1OCC | / | . | / | /
CCCC1CCC(C(=O)n2nc(N)c3cc4ccc(OC)cc4nc32)CC1 (stereo not given) | 5.8µM | . | . | .
O=C(CSc1nnc2ccc(-c3ccccn3)nn12)N1CCCC1 | / | . | / | /
CN(c1ccccc1)S(=O)(=O)c1cccc(NC(=O)c2ccc3ncsc3c2)c1 | 14.6µM | . | . | .
Cc1ccc(S(=O)(=O)N2CCOCC2)cc1NC(=O)CNC(C)c1ccccc1 (stereo not given) | ? | . | / | /
COc1ccc(C2C(C(=O)c3cccs3)=C(O)C(=O)N2c2nnc(C)s2)cc1OC (stereo not given) | . | . | 56.2µM | .
COc1ccc(C(=O)NC(=S)Nc2ccc3c(c2)Cc2ccccc2-3)cc1 | . | . | 45µM | .
Cc1ccc(-c2nc3ccc(NS(=O)(=O)c4ccccc4)cc3[nH]2)o1 | ? | . | 35µM | .
C=CCn1c(SCc2nc3ccccc3c(=O)[nH]2)nc2scc(C3CC3)c2c1=O | . | . | 56µM | .
COC(c1ccccc1Br)C(C)/C=C/CCO (stereo not given) | / | / | . | .
SMILES | ELG1 DNA repair | Giardia kill | Sfp PPTase inh | Coupling enz
O=C(Nc1nccs1)c1ccc(CSc2nnnn2-c2ccccc2)cc1 | 23µM | . | . | .
CN1CCN(CC(=O)c2ccccc2F)CC1 | . | . | 56µM | .
O=C(N/N=C/C=C/c1ccccc1[N+](=O)[O-])c1cc(-c2cccnc2)nc2ccccc12 | 16µM | . | . | .
CC1Cc2c(-c3ccccc3)nc3c(c2CO1)CN(CCOc1ccccc1)CC3 (stereo not given) | / | / | . | .
CCCC(C)NC(=O)C1c2ccccc2Oc2ccccc21 (stereo not given) | . | . | . | .
COCCn1c(=O)cnc2cnc(OCc3ccccc3)nc21 | / | / | . | .
CCCCCCCC/C=C\C/C=C\C/C=C\CCCC(=O)NCCO | / | / | . | .
N#Cc1ccc(C(=O)Nc2cc(S(=O)(=O)N3CCOCC3)ccc2N2CCCC2)cc1 | . | . | / | /
O=C(Nc1ccc2c(c1)OCO2)c1ccc([N+](=O)[O-])cc1[N+](=O)[O-] | ? | ? | . | .
O=P(c1ccccc1)(c1ccccc1)C(O)c1ccccn1 (stereo not given) | . | . | 79µM | .
COc1cc(OC)cc(-c2nc3ccccc3c(=O)n2OC(=O)c2ccc(C)c(C)c2)c1 | 10.3µM | . | . | .
O=C(c1cc(Sc2cccc(Cl)c2)nc2ccccc12)N1CCN(c2ccccn2)CC1 | 21µM | . | . | .
CCOC(=O)N1CCN(C(=O)C2CCN(C(=O)c3ccccc3C)CC2)CC1 | / | . | / | /

High-throughput results: PubChem BioAssay, National Center for Advancing Translational Sciences (NCATS)
